# Experimental data published in PubChem BioAssay AID588343 (Broad Institute, 2011).
# About 650 (54%) of roughly 1,200 compounds were called active. Roughly 5% stayed inconclusive and do not appear here. The set was probably picked from earlier hits. Not all results are given here. Entries with a potency or affinity are not part of this list. A number with no mark means an inactive call.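 The calls were made as follows: active = signal-lowering curve whose fitted half-maximal concentration is at or below ten times the top valid dose tested; inconclusive = flat curve with 30 to 70% inhibition, or poor fit; inactive = signal increase, flat within 30%, or potency beyond limit.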
# Experiment: inhibitors of LMP1-driven NF-kB reporter, dose response, cell-based, HEK293, luciferase, cherry-pick (AID 588343);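 also: 0% = median of neutral control wells and -100% = MG132 positive control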
# Conditions: HEK293 LMP1 TES2 NF-kB luciferase reporter, 16 h; series mostly up to 35 µM; activity change, negative = inhibition: at the top concentration
row,Compound,"activity change, negative = inhibition [%]"
1,Cc1cc(=O)[nH]c(=S)[nH]1,-0.637
2,C=CC[N+](C)(C)C/C(Cl)=C(\Cl)c1ccccc1,-4.54
3,O=c1cc(C2CCCCC2)[nH]c(=O)[nH]1,-3.35
4,CC(C)NC(=O)N(C)C[C@H]1Oc2c(NC(=O)Nc3ccc4c(c3)OCO4)cccc2C(=O)N([C@H](C)CO)C[C@@H]1C,15.6
5,Cc1ccc(S(=O)(=O)N2CCN(C(=O)COC(=O)COc3ccc(Cl)cc3)CC2)c(C)c1,10.8
6,COc1cc2cc(C(=O)N3CCN(c4ccccc4OC)CC3)[nH]c2cc1OC,13.6
7,CCC(C)N1C(=O)CCC1C(=O)N1CCN(c2ccc(F)cc2)CC1 (centres undefined),2
8,O=C1c2cccc3c(O)ccc(c23)C(=O)N1c1ccc(Cl)cc1,-19.5
9,O=C(CC(c1ccc(F)cc1)c1ccco1)N1CCOCC1 (centres undefined),14.7
10,Fc1cccc(Cl)c1/C=N/n1c(-c2cccnc2)n[nH]c1=S,6.16
11,COc1ccc(/C=C/C(=O)OCC(=O)NCc2ccco2)cc1OC,4.97
12,O=C(NCc1ccco1)C1CC(=O)N(c2cccc(Cl)c2)C1 (centres undefined),-0.017
13,COc1cc(NCCCCCCN)c2ncccc2c1OC,-15.4
14,O=C(Nc1ccc(F)c(F)c1)C1CCCCC1,-11.7
15,COC(=O)c1ccccc1NC(=O)CSc1nnnn1C,0.333
16,Cc1ccc(S(=O)(=O)N2CCN(C(=O)CSc3nnnn3C)C2)cc1,9.83
17,O=C1c2ccccc2C(O)N1Cc1ccccc1 (centres undefined),4
18,Cc1cc(=S)[nH]c2ccccc12,6.14
19,Cc1ccc(-n2c(=O)c3c(c4cc(C)ccc4n3C)n(CC(=O)NCC3CCCO3)c2=O)cc1 (centres undefined),12.9
20,COC(=O)c1c(O)ccc(Oc2ccccc2)c1C(=O)OC,-3.74
21,NC(=O)OCC(COC(N)=O)c1ccccc1,12.9
22,CC1CCN(CCOc2ccc(C(=O)c3ccccc3)cc2)CC1,5.09
23,O=C(O)c1ccccc1Nc1cccc(OCc2ccc3ccccc3n2)c1,1.96

row,Compound,"activity change, negative = inhibition [%]"
1,CCN(CC)S(=O)(=O)c1ccc(N=NC2=C(O)CCCC2=O)cc1,2.7
2,Cc1cc(NC(=O)CSc2ccnc(=O)[nH]2)no1,0.208
3,COC(=O)c1c(NC(=O)c2nn(C)cc2Cl)sc2c1CCCC2,62
4,Nc1ccccc1SC1CC(=O)N(c2ccccc2Cl)C1=O (centres undefined),10.9
5,Cc1ccc(S(=O)(=O)N[C@H](C(=O)N2CCC(C(=O)N[C@@H](CC(=O)O)C(=O)O)CC2)C(C)C)cc1,-7.64
6,CCCSc1ccc([C@@H]2[C@H]3C(=O)N(C)C(=O)[C@H]3[C@]3(C(=O)OC)CCCN23)cc1OC,6.82
7,CC(C)N1CCN(c2ccc(OC[C@H]3CO[C@](Cn4cncn4)(c4ccc(Cl)cc4Cl)O3)cc2)CC1,117
8,COC(=O)C1=C(C(=O)c2ccccc2)C(c2ccccc2)n2nnnc2N1 (centres undefined),-4.39
9,Cc1cc(C)n2nc(CC(=O)NC3CCCCCC3)nc2n1,1.1
10,Cc1cc(=O)[nH]c(N/N=C/c2ccc(C)o2)n1,11.1
11,Cc1cc(C)c2sc(NC(=O)C3CC3)nc2c1,19.8
12,CCSC1=C(C#N)C(c2ccc(C)o2)CC(=O)N1 (centres undefined),-3.06
13,CC(=O)/C=C/c1ccccc1O,-0.887
14,COc1ccc(-c2csc(Nc3cccc(C)n3)n2)cc1OC,35
15,CCOC(=O)c1c(NC(=O)C2C3CCC(O3)C2C(=O)O)sc(C)c1-c1ccc(F)cc1 (centres undefined),12.8
16,COc1ccc([C@H]2N[C@]3(CCCN(Cc4ccco4)C3=O)[C@H]3C(=O)N(Cc4ccccc4)C(=O)[C@@H]23)cc1,19.1
17,CCN1C(=O)[C@@H]2[C@@H](c3ccc(-c4ccc(Cl)c(Cl)c4)cc3)N3CCC[C@@]3(C(=O)OC)[C@@H]2C1=O,-24.3
18,O=C1N[C@@H](Cc2c[nH]c3ccccc23)COC(=O)[C@H](Cc2ccc(F)cc2)C/C=C\C[C@H]1CC(=O)N(CCO)Cc1ccccc1,-15.7
19,Cc1sc2nc(SCC(=O)OC(C)C)n(C)c(=O)c2c1C,1.51
20,CCCCCn1c(N2CCOCC2)nc2c1c(=O)n(CC(N)=O)c(=O)n2C,-0.846
21,COc1cc2c(CCNC(C)=O)c[nH]c2cc1Cl,16.4
22,CC(C)OCCCNC(=O)C1CCC(CNS(=O)(=O)c2ccccc2)CC1 (centres undefined),-0.212
23,O=S(=O)(NC1c2cccc3cccc(c23)C1Sc1ncccn1)c1ccccc1 (centres undefined),36.8

row,Compound,"activity change, negative = inhibition [%]"
1,COc1ccc(C(=O)NCCNc2nc3cc(C)c(C)cc3cc2C)cc1,64.1
2,Cc1onc(-c2ccccc2)c1C(=O)NC(=S)NNC(=O)c1ccc(O)cc1O,-19.8
3,CCC(C)(C)NC(=O)C(c1ccc(F)cc1)N(CCOC)C(=O)CCC(=O)Nc1nccs1 (centres undefined),-6.19
4,COc1cccc(C(=O)OCn2nnc3ccccc3c2=O)c1OC,2.5
5,O=C(N/N=C/c1cccnc1)c1cc(-c2cccs2)nc2ccccc12,-8.97
6,O=C(O)c1ccc(C=NN=C2c3ccccc3-c3ccccc32)cc1,0.799
7,CNC(=S)Nc1ccc2nc(C)c(C)nc2c1,-0.101
8,O=C1CC(c2cccs2)Cc2nc(NC(=O)C3CC3)ncc21 (centres undefined),-13.7
9,CC(C)[C@H](N[C@@H](C)c1ccccc1)c1c(O)ccc2ccccc12,-7.33
10,CCn1c(SC(C)C)nnc1-c1c[nH]c2ccccc12,11.7
11,COc1ccccc1-n1c(-c2ccccc2)n[nH]c1=S,4.68
12,CC(=O)c1cc(C(=O)Nc2ccc(C(=O)O)cc2)oc1C,6.78
13,COc1ccc(-c2nc(CN3CCC(C(=O)N4CCOCC4)CC3)c(C)o2)cc1C,8.89
14,COc1ccc(-n2cnc3c(cnn3CCC#N)c2=N)cc1,-13.3
15,O=C(N/C(=C/c1ccc(Br)cc1)C(=O)N1CCOCC1)c1ccc(Br)o1,5.38
16,CCN(CC(=O)NCc1ccc(F)cc1)CC(=O)Nc1cc(S(=O)(=O)N(C)C)ccc1C,-6.07
17,O=C(Nc1cc(Cl)ccc1Cl)C1Cc2ccccc2O/C1=N\O (centres undefined),14
18,COc1ccc(CNC(=O)N2[C@H]3CC[C@@H]2C=C(c2ccc(F)cc2OCc2ccccc2)C3)cc1OC,-8.52
19,Clc1cccc(CN2CCCCCC2)c1,-0.884
20,Cc1cccc(Cn2nc(-n3cccc3)c3c(C)cc(C)nc32)c1,32.5
21,CN1CCc2cccc3c2C1Cc1ccc(O)c(O)c1-3 (centres undefined),4.31
22,CCOc1ccccc1C(=O)NC1CC2CCCC(C1)N2Cc1nnnn1Cc1ccco1 (centres undefined),11.9
23,COc1ccc(OC)c(NC(=O)COC(=O)COc2ccc(Nc3ccccc3)cc2)c1,-4.07

row,Compound,"activity change, negative = inhibition [%]"
1,COc1ccccc1NC(=O)C(=O)N/N=C(\C)CC(=O)Nc1ccccc1C(F)(F)F,-2.64
2,S=C(NN=C1C2CC3CC(C2)CC1C3)Nc1ccccc1,8.92
3,COc1ccc(S(=O)(=O)N2CCCCCC2)cc1C(=O)OCc1cccc(OC)c1OC,-11.5
4,CC(=O)Nc1ccc(S(=O)(=O)N2CCCC2)cc1,1.94
5,COC(=O)c1cc2n(n1)CCN(Cc1ccccc1Cl)C2=O,13.4
6,COC(=O)CCCC[C@@H]1SC[C@@H](NC(=O)OC)[C@@H]1NC(=O)OC,-6.29
7,N#CCCn1cc(C(=O)Nc2ccccn2)c(-c2ccccc2)n1,3.77
8,C/C(=N\Nc1ccc(C(F)(F)F)cc1[N+](=O)[O-])C(C)C,-10.7
9,CN(CC(=O)Nc1cccnc1)S(=O)(=O)c1ccc(Br)cc1,0.72
10,COc1ccc(S(=O)(=O)N2CCOCC2)cc1NC(=O)COC(=O)CCS(=O)(=O)c1ccc(C)cc1,-11.2
11,N#CCN(N=Nc1ccccc1)c1ccccc1,-1.17
12,COc1cc(C2NC(=O)NC(C)=C2C(=O)OC2CCCC(C)C2)cc(Br)c1O (centres undefined),28
13,CCOC(=O)C1CCN(S(=O)(=O)Cc2ccccc2)C1=O (centres undefined),-10.9
14,COc1cccc(C2=CC(=O)C[C@H](c3ccc4c(c3)OCO4)C2)c1,15.4
15,Cc1cc(N2CCCC2=O)cc(C)c1S(=O)(=O)Nc1c(C)nn(C)c1C,-5.41
16,N#CC1=C(N)OC2=C(C(=O)CCC2)C12C(=O)N1CCCc3cccc2c31 (centres undefined),-0.45
17,O=C1CCc2cc(OCCCCc3nnnn3C3CCCCC3)ccc2N1,-5.16
18,CN(C)S(=O)(=O)c1cccc(NC(=O)c2n[nH]c(=O)c3ccccc23)c1,-8.91
19,Cc1cc(C)nc(SCC(=O)OCN2C(=O)c3ccccc3C2=O)n1,-6.66
20,Cc1cc(N=Cc2c(O)ccc3cc(Br)ccc23)no1,-0.466
21,Cc1cc2ccccc2n1CCNC(=O)COc1ccc2ccccc2c1,0.91
22,CCOc1ccc(N(C(C)C(=O)N2CCCCCC2)S(C)(=O)=O)cc1 (centres undefined),0.021
23,CCOc1ccc(S(=O)(=O)N2CCC(C(=O)NCCc3ccc(S(N)(=O)=O)cc3)CC2)cc1,2

row,Compound,"activity change, negative = inhibition [%]"
1,CCOc1cccc(CNc2nnnn2C)c1,-1.72
2,COc1ccccc1/C=C/C(=O)c1ccc(Cl)cc1,-16.5
3,CCn1c(NC(=O)c2ccc(C)cc2)c2ccccc2nc1=O,-4.03
4,COc1ccc(NC(=O)c2cc3c(CO)cnc(C)c3oc2=Nc2cccc(F)c2)c(OC)c1,-10.8
5,Brc1ccc(-c2csc(N3CCCCCC3)n2)cc1,36
6,C=CCn1c(SCc2ccc3nonc3c2)nnc1-c1cccs1,-3.5
7,Oc1ccccc1C=NN=Cc1c(O)ccc2ccccc12,22.8
8,COc1cccc(/C=N\NC(=O)c2ccc(C)nc2)c1,7.76
9,COc1cc(C2CC(=O)N3CN(Cc4ccccc4)CSC3=C2C#N)ccc1OCc1ccccc1 (centres undefined),20.2
10,Cc1cc(C)c(S(=O)(=O)N2CCN(C(=O)c3ccccc3OCc3c(C)noc3C)CC2)c(C)c1,17.2
11,COc1cc(OC)cc(C(=O)N[C@H](C(=O)OCC(=O)c2ccc(C)c([N+](=O)[O-])c2)C(C)C)c1,-0.232
12,COCCn1c(SCC(=O)N2CCc3ccccc32)nc2c(c1=O)SC(C)C2 (centres undefined),-2.61
13,COCCNC(=O)C1CCC(CNS(=O)(=O)c2ccccc2)CC1 (centres undefined),0.853
14,COc1ccc(N2C3=[N+](CC2(C)O)c2ccccc2CC3)cc1 (centres undefined),-2.12
15,CC(CCc1ccco1)N(C)S(=O)(=O)c1csc(C(N)=O)c1 (centres undefined),10.6
16,CCc1nnc(NC(=O)c2cc(S(=O)(=O)N3CCN(CC)CC3)ccc2Cl)s1,4.28
17,Cc1nn(CCCC(=O)Nc2cccnc2Cl)c(C)c1[N+](=O)[O-],2.82
18,Cc1ccc(N2C(=O)c3ccccc3C2Nc2cccnc2)nc1 (centres undefined),-1.05
19,COC(=O)C1=NNC(C(=O)OC)C1c1ccccc1 (centres undefined),-3.6
20,CCOC(=O)C1=C(C)N(C)C(=O)NC1c1ccccc1OC (centres undefined),15.3
21,CCCN(CC1CC1)c1nc(C)nc(Nc2c(Cl)cc(Cl)cc2Cl)c1Cl,18.1
22,CC1CCC(NC(=O)CC2Oc3ccccc3NC2=O)CC1 (centres undefined),-0.482
